From PubChem BioAssay (NCI) come the findings set out here.

The structures appear in SMILES notation. This is part of a sample that, as a whole, favours compounds with a hit. Of some 83,000 tested, about 20% had one in any assay.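 Treatment: one concentration, 48 hours, 96-well format. Scoring: percent growth, with anything below 10 considered active.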 Unmarked numbers belong to inactive results. The source made the active and inactive calls.

Among the test systems are HCT-15 colon; HT29 colon; SNB-75 CNS; SNB-19 CNS; U251 CNS; PC-3 prostate; SK-MEL-5 melanoma; UACC-62 melanoma; LOX IMVI melanoma; SK-MEL-28 melanoma; SK-MEL-2 melanoma; EKVX NSCLC; SN12C renal; UO-31 renal; TK-10 renal; ACHN renal; CAKI-1 renal; A498 renal; CCRF-CEM leukemia; MOLT-4 leukemia.
What all share (experiment): NCI-60 one-dose screen, 48 h (100 = growth as untreated, 0 = no growth, -100 = all killed)
Common to all, as to conditions: 10 µM unless noted

For the compound `CC1(/C=C/c2ccc(-c3ccccc3)cc2)CCn2cnc3ncnc(c32)N1O` (stereo not given), the growth in the test with HCT-15 colon is 21.5%; in the test on HT29 colon, 30%; with SNB-75 CNS, 36.3%; in the test with SNB-19 CNS, 26.7%; with U251 CNS, 24.7%; with PC-3 prostate it was 42.4%. For the same compound, the growth in the test on SK-MEL-5 melanoma was -6.47% (active); in the test on UACC-62 melanoma, 0.915% (active); with LOX IMVI melanoma, 9.21% (active); with SK-MEL-28 melanoma, 29.7%; in the test with SK-MEL-2 melanoma it was 38.8%; in the test with EKVX NSCLC, 17.6%. The growth is 20.2% in the test on SN12C renal; -5.45% (active) in the test on UO-31 renal; 34.1% in the test with TK-10 renal; 6.19% (active) in the test with ACHN renal; 4.49% (active) in the test with CAKI-1 renal; 19% in the test with A498 renal. Moreover, the growth in the test on CCRF-CEM leukemia was 11.8%; with MOLT-4 leukemia, 14.2%.

As for `O=S(=O)(Nc1cc(Sc2nc3ccccc3s2)c(O)c2ccccc12)c1ccc2ccccc2c1`, the growth in the test with HCT-15 colon was 97.5%; with HT29 colon, 115%; with SNB-75 CNS it was 88.2%; in the test with SNB-19 CNS, 106%; with U251 CNS, 86.6%; in the test on PC-3 prostate it was 77.3%. The growth in the test with SK-MEL-5 melanoma was 74.5%; in the test with UACC-62 melanoma, 99.1%; with LOX IMVI melanoma it was 60.1%; with SK-MEL-28 melanoma, 116%; in the test with SK-MEL-2 melanoma, 95.8%; with EKVX NSCLC it was 101%. The growth with SN12C renal was 90.6%; with UO-31 renal it was 70.2%; in the test with TK-10 renal, 123%; in the test on ACHN renal, 97.6%; in the test with CAKI-1 renal, 101%; with A498 renal, 96.9%. Also, the growth in the test with CCRF-CEM leukemia was 67.7%; with MOLT-4 leukemia, 59.1%.

In the case of `Cc1cc(=O)n(C(=S)Nc2ccc(Cl)cc2)c2cc(O)ccc12`, the growth in the test with HCT-15 colon was 105%; in the test with HT29 colon, 104%; in the test on SNB-75 CNS, 86.1%; in the test with SNB-19 CNS, 102%; with U251 CNS, 101%; in the test with PC-3 prostate it was 95.6%. The growth in the test on SK-MEL-5 melanoma was 95.3%; in the test with UACC-62 melanoma it was 100%; in the test with LOX IMVI melanoma, 99.3%; in the test with SK-MEL-28 melanoma, 114%; in the test on SK-MEL-2 melanoma, 104%; with EKVX NSCLC, 94.7%. The growth is 105% in the test with SN12C renal; 72.2% with UO-31 renal; 116% with TK-10 renal; 100% in the test on ACHN renal; 85.1% in the test on CAKI-1 renal; 122% in the test on A498 renal. The results for the growth in the test with CCRF-CEM leukemia and with MOLT-4 leukemia were 110% and 102%, respectively.

Turning to `O=C(/C=C/c1ccccc1)c1ccc(-n2cc(CN3CCN(c4cc5c(cc4F)c(=O)c(C(=O)O)cn5C4CC4)CC3)nn2)cc1`, the growth with HCT-15 colon is 91.6%; with HT29 colon it was 79.2%; in the test with SNB-75 CNS, 72.3%; in the test on SNB-19 CNS, 72%; in the test on U251 CNS, 42.2%; in the test on PC-3 prostate, 79.3%. Further, the growth was 77.6% in the test with SK-MEL-5 melanoma; 73.8% in the test with UACC-62 melanoma; 36.2% with LOX IMVI melanoma; 88.2% in the test with SK-MEL-28 melanoma; 96.8% in the test with SK-MEL-2 melanoma; 94% in the test with EKVX NSCLC. The growth is 45.8% with SN12C renal; 62.5% in the test with UO-31 renal; 83.3% in the test on TK-10 renal; 93.5% in the test on ACHN renal; 61.4% with CAKI-1 renal; 52.2% in the test on A498 renal. Further, the growth in the test on CCRF-CEM leukemia was 64.9%; in the test with MOLT-4 leukemia it was 84.1%.

For `c1cc(OCCN2CCCCCC2)ccc1CNc1ccc2nc(CCC3CCCCC3)[nH]c2c1`, the growth in the test on HCT-15 colon was 3.08% (active); in the test on HT29 colon, 8.15% (active); in the test on SNB-75 CNS, 74.2%; in the test with SNB-19 CNS it was 79.5%; with U251 CNS, 45.2%; in the test on PC-3 prostate it was 50.5%. Moreover, the growth was -86.3% (active) in the test on SK-MEL-5 melanoma; 83.9% with UACC-62 melanoma; -67.4% (active) with LOX IMVI melanoma; -8.14% (active) with SK-MEL-28 melanoma; 75% in the test with SK-MEL-2 melanoma; 79.8% in the test on EKVX NSCLC. Also, the growth was 54.7% in the test with SN12C renal; 10.8% in the test with UO-31 renal; 88.7% in the test with TK-10 renal; 80.6% in the test on ACHN renal; 42.8% with CAKI-1 renal; 62.5% in the test on A498 renal. In addition, the growth with CCRF-CEM leukemia was 29.5%; in the test with MOLT-4 leukemia, 25.5%.

Take `COCCn1cc(-c2csc(-c3c[nH]c4ccccc34)n2)c2cccnc21`: the growth in the test on HCT-15 colon is 25.8%; with HT29 colon, 11.6%; in the test on SNB-75 CNS it was 20.5%; in the test on SNB-19 CNS, 65.5%; in the test on U251 CNS it was 35.5%; in the test on PC-3 prostate, 29.6%. Besides, the growth in the test with SK-MEL-5 melanoma was 8.9% (active); in the test on UACC-62 melanoma, 54.8%; in the test with LOX IMVI melanoma it was 34.1%; in the test on SK-MEL-28 melanoma it was 64.4%; in the test with SK-MEL-2 melanoma, 18.3%; with EKVX NSCLC, 31.8%. Besides, the growth in the test with SN12C renal is 64.3%; in the test with UO-31 renal it was 44%; in the test with TK-10 renal, 34.9%; in the test with ACHN renal it was 49.6%; with CAKI-1 renal, 56.2%; in the test with A498 renal, 17.7%. In addition, the growth is 36.7% in the test with CCRF-CEM leukemia and 25.7% with MOLT-4 leukemia.

In the case of `CCOC(=O)C1=C(CC(O)c2ccc(OC)cc2OC)NC(=O)NC1c1ccccc1` (stereo not given), the growth was 110% in the test with HCT-15 colon; 100% with HT29 colon; 87.3% in the test with SNB-75 CNS; 99.8% in the test on SNB-19 CNS; 106% in the test on U251 CNS; 95.3% with PC-3 prostate. Besides, the growth in the test on SK-MEL-5 melanoma was 95.5%; in the test with UACC-62 melanoma, 89.8%; with LOX IMVI melanoma, 94.5%; in the test on SK-MEL-28 melanoma, 115%; in the test on SK-MEL-2 melanoma it was 120%; in the test on EKVX NSCLC, 105%. The growth in the test on SN12C renal was 105%; with UO-31 renal it was 95.8%; in the test on TK-10 renal it was 120%; in the test on ACHN renal it was 109%; in the test with CAKI-1 renal it was 92.2%; in the test with A498 renal, 122%. Besides, the growth with CCRF-CEM leukemia is 95.3%; in the test with MOLT-4 leukemia it was 17.2%.

Take `CN(C)c1ccc(/C=N\NC(=O)c2ccc3nc(-c4ccc(Cl)cc4)[nH]c3c2)cc1`: the growth in the test with HCT-15 colon is 66.8%; with HT29 colon, 4.33% (active); in the test with SNB-75 CNS, 97.2%; with SNB-19 CNS it was 60.4%; in the test with U251 CNS it was 1.62% (active); in the test with PC-3 prostate, 46.8%. Also, the growth in the test on SK-MEL-5 melanoma is 89%; in the test on UACC-62 melanoma it was 88.2%; in the test with LOX IMVI melanoma it was 34%; with SK-MEL-28 melanoma, 71.9%; with SK-MEL-2 melanoma, 83.3%; in the test on EKVX NSCLC it was 73.2%. Besides, the growth in the test on SN12C renal was 41.2%; with UO-31 renal it was 75.4%; with TK-10 renal, 94.4%; in the test on ACHN renal it was 35.7%; in the test on CAKI-1 renal, 84.9%; with A498 renal, 72.9%. The growth with CCRF-CEM leukemia was 21.4%; in the test on MOLT-4 leukemia, 23.6%.
